Data from PubChem BioAssay AID1159580 (chemical genetic matrix, 2015).
In all, about 5,500 compounds went through this assay and about 2,000 (36%) were called active. Roughly 18% stayed inconclusive and do not appear here. No stated cut-off is given here; in the data, active means normalized growth mostly below about 0.91 (no sharp cut-off); inconclusive means no clear call, values can overlap the other calls; inactive means mostly above about 0.92. The list shows a part of the results.

Experiment: chemical genetic growth profiling, strain panel (AID 1159580);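 further: tested at 20 µM; growth read once vehicle control cultures reached saturation at 30 °C; 1 = growth at the plate median or of vehicle wells; lower values mean less growth of the strain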
Details: S. cerevisiae deletion strains, growth OD

Measured: normalized growth

CC1(C)S[C@@H]2[C@H](NC(=O)[C@H](C(=O)O)c3cccs3)C(=O)N2[C@H]1C(=O)O
inactive: locus YAL021C, strain ccr4, active compounds read low 0.996 | locus YAL026C, strain drs2, active compounds read low 1.02 | locus YAL030W, strain snc1, active compounds read low 1.01 | locus YBL061C, strain skt5, active compounds read low 1.01 | locus YBR009C, strain hhf1, active compounds read low 1.03 | locus YBR023C, strain chs3, active compounds read low 1.01 | locus YBR171W, strain sec66, active compounds read low 1.03 | locus YBR231C, strain swc5, active compounds read low 1.02 | locus YBR279W, strain paf1, active compounds read low 1.01 | locus YCL011C, strain gbp2, active compounds read low 1.01 | locus YCL016C, strain dcc1, active compounds read low 0.998 | locus YCL061C, strain MRC1, active compounds read low 1.01 | locus YCL069W, strain vba3, active compounds read low 0.999 | locus YCR088W, strain abp1, active compounds read low 0.996 | locus YDL005C, strain med2, active compounds read low 1.01 | locus YDL040C, strain nat1, active compounds read low 0.999 | locus YDR001C, strain nth1, active compounds read low 1 | locus YDR069C, strain doa4, active compounds read low 1.04 | locus YDR137W, strain rgp1, active compounds read low 1.02 | locus YDR159W, strain sac3, active compounds read low 1.01 | locus YDR195W, strain ref2 1.02 | locus YDR297W, strain sur2, active compounds read low 1.01 | locus YDR334W, strain swr1, active compounds read low 1 | locus YDR335W, strain msn5, active compounds read low 1.01 | locus YDR392W, strain spt3, active compounds read low 1.01 | locus YEL003W, strain gim4, active compounds read low 1.01 | locus YEL037C, strain rad23, active compounds read low 0.973 | locus YEL061C, strain CIN8 (second series), active compounds read low 0.991 | locus YER015W, strain faa2, active compounds read low 1.01 | locus YER016W, strain bim1, active compounds read low 1 | locus YER111C, strain swi4, active compounds read low 1.01 | locus YER155C, strain BEM2 (second series), active compounds read low 1.04 | locus YFR010W, strain ubp6, active compounds read low 1 | locus YGL167C, strain pmr1, active compounds read low 1.01 | locus YGL173C, strain kem1, active compounds read low 1.01 | locus YGL227W, strain vid30, active compounds read low 1 | locus YGL240W, strain doc1, active compounds read low 1.04 | locus YGL253W, strain hxk2, active compounds read low 0.998 | locus YHR013C, strain ard1, active compounds read low 1.03 | locus YHR027C, strain rpn1, active compounds read low 1 | locus YHR030C, strain SLT2, active compounds read low 1.01 | locus YHR079C, strain IRE1, active compounds read low 1.02 | locus YHR142W, strain chs7, active compounds read low 0.957 | locus YJL092W, strain hpr5, active compounds read low 1 | locus YJL095W, strain BCK1 (second series), active compounds read low 1 | locus YJL095W, strain BCK1, active compounds read low 0.974 | locus YJL115W, strain asf1, active compounds read low 1 | locus YJL129C, strain trk1, active compounds read low 1.01 | locus YJL154C, strain vps35, active compounds read low 0.999 | locus YJL164C, strain tpk1, active compounds read low 0.999 | locus YJL166W, strain qcr8, active compounds read low 1.01 | locus YJL187C, strain SWE1, active compounds read low 1.02 | locus YJR066W, strain TOR1, active compounds read low 0.952 | locus YKL160W, strain elf1, active compounds read low 1.01 | locus YKR026C, strain gcn3, active compounds read low 0.991 | locus YKR091W, strain srl3, active compounds read low 1.01 | locus YLL001W, strain dnm1, active compounds read low 0.999 | locus YLL026W, active compounds read low 1.01 | locus YLL041C, strain sdh2, active compounds read low 1.01 | locus YLR027C, strain aat2, active compounds read low 1.01 | locus YLR113W, strain HOG1, active compounds read low 0.971 | locus YLR221C, strain rsa3, active compounds read low 0.989 | locus YLR258W, strain gsy2, active compounds read low 1.02 | locus YLR262C, strain YPT6 (second series), active compounds read low 0.996 | locus YLR320W, strain mms22, active compounds read low 1.01 | locus YLR342W, strain FKS1, active compounds read low 1.01 | locus YLR357W, strain rsc2, active compounds read low 1.07 | locus YLR370C, strain arc18, active compounds read low 1.01 | locus YLR384C, strain iki3, active compounds read low 0.994 | locus YML120C, strain ndi1, active compounds read low 1.01 | locus YMR058W, strain fet3, active compounds read low 1.02 | locus YMR125W, strain sto1, active compounds read low 1.03 | locus YMR129W, active compounds read low 1 | locus YMR205C, strain PFK2, active compounds read low 1.03 | locus YMR231W, strain pep5, active compounds read low 1.01 | locus YNL071W, strain lat1, active compounds read low 1.01 | locus YNL183C, strain NPR1, active compounds read low 0.96 | locus YNL209W, strain ssb2, active compounds read low 1.01 | locus YNL248C, strain rpa49, active compounds read low 0.991 | locus YNL322C, strain KRE1 (second series), active compounds read low 1.01 | locus YNR049C, strain mso1, active compounds read low 0.994 | locus YOR001W, strain rrp6, active compounds read low 1 | locus YOR070C, strain gyp1, active compounds read low 0.999 | locus YOR080W, strain dia2, active compounds read low 1.02 | locus YOR083W, strain WHI5, active compounds read low 1 | locus YOR106W, strain vam3, active compounds read low 1 | locus YOR231W, strain MKK1, active compounds read low 1.02 | locus YOR265W, strain rbl2, active compounds read low 0.998 | locus YOR270C, strain vph1, active compounds read low 1 | locus YOR290C, strain snf2, active compounds read low 1.01 | locus YPL051W, strain arl3, active compounds read low 1 | locus YPL078C, strain atp4, active compounds read low 0.989 | locus YPL106C, strain sse1, active compounds read low 1.03 | locus YPL240C, strain hsp82, active compounds read low 0.986 | locus YPL256C, strain CLN2, active compounds read low 1.03
